Test results published in PubChem BioAssay (Tox21).
Inconclusive results are not listed. Active and inactive are the calls of the source. Unless noted, calls come from the whole dose curve; as a rule, active = well fitted curve in the direction sought with a large enough effect in the repeat runs; inconclusive = weak or mixed curves; inactive = no such curve, though single readings can be large; an effect the other way counts as inactive or inconclusive.

Key:
[1] = target: Peroxisome proliferator-activated receptor delta (Homo sapiens) (UniProt Q03181); test: qHTS assay to identify small molecule agonists of the peroxisome proliferator-activated receptor delta (PPARd) signaling pathway (AID 743212; calls by dose curve;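 note: HEK293H cells with PPARd UAS beta-lactamase reporter GeneBLAzer system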)
In short: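 Beta-lactamase reporter readout: a ratiometric FRET signal from the LiveBLAzer substrate after 2 h at room temperature. Compound exposure at 37 °C in PPARδ-bla HEK293H cells driven by an upstream activator sequence.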

[2] = qHTS assay to identify small molecule antagonists of the peroxisome proliferator-activated receptor delta (PPARd) signaling pathway - cell viability counter screen (AID 743213); note: nearly all actives have a fitted effect of over 50% in size
In short: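 In this counter screen, HEK293H cells carrying a UAS-beta-lactamase reporter are co-treated with test compounds and 300 nM L165041 (final) for 17 h at 37 C; cell viability is quantified by CellTiter-Glo luminescence.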

[3] = target: Peroxisome proliferator-activated receptor delta (Homo sapiens) (UniProt Q03181); test: qHTS assay to identify small molecule antagonists of the peroxisome proliferator-activated receptor delta (PPARd) signaling pathway (AID 743215; active = well fitted inhibition curve with a large enough effect in the signal ratio in the repeat runs, not every such curve was filed as active; the % refers to the signal ratio;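 note: cells stimulated with agonist L165041 at 300 nM final during compound exposure; series mostly up to about 62 µM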)
In short: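 Plated HEK293H PPARd-bla cells rested 5 h at 37 C and 5% CO2. Compound, then agonist L165041 at 300 nM final, was added; 17 h at 37 C followed. Substrate loading, 2 h room temperature, fluorescence measured.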

[4] = target: Bile acid receptor (Homo sapiens) (UniProt Q96RI1); test: qHTS assay to identify small molecule antagonists of the farnesoid-X-receptor (FXR) signaling pathway (AID 743217; active = well fitted inhibition curve with a large enough effect in the signal ratio in the repeat runs, not every such curve was filed as active; the % refers to the signal ratio)
In short: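 Screen of the Tox21 10K library in quantitative HTS format using FXR-UAS-bla HEK 293T reporter cells. Agonist chenodeoxycholic acid, 50 uM final, added with compounds; 16 h incubation at 37 °C; beta-lactamase FRET fluorescence measured.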

[5] = qHTS assay to identify small molecule agonists of the farnesoid-X-receptor (FXR) signaling pathway - cell viability counter screen (AID 743218); note: nearly all actives have a fitted effect of over 45% in size
In short: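 Viability of FXR-bla HEK 293T cells is measured by ATP-based CellTiter-Glo luminescence following 16 h compound treatment at 37 C and a prior 2 h room-temperature beta-lactamase substrate step.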

[6] = target: Bile acid receptor (Homo sapiens) (UniProt Q96RI1); test: qHTS assay to identify small molecule agonists of the farnesoid-X-receptor (FXR) signaling pathway (AID 743220; active = well fitted activation curve with a large enough effect in the signal ratio in the repeat runs, not every such curve was filed as active; the % refers to the signal ratio)
In short: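 FXR-UAS-bla HEK 293T cells carrying a UAS-driven beta-lactamase reporter were plated for 5 h at 37C/5% CO2, then exposed to DMSO-dissolved Tox21 10K compounds for 16 h at 37C. A LiveBLAzer B/G FRET substrate was loaded for 2 h at room temperature before fluorescence reading.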

[7] = qHTS assay to identify small molecule antagonists of the farnesoid-X-receptor (FXR) signaling pathway - cell viability counter screen (AID 743221; active = well fitted cell-killing curve with a large enough effect in the repeat runs, not every such curve was filed as active; note: nearly all actives have a fitted effect of over 50% in size)
In short: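 Multiplexed counter screen: viability of FXR-bla HEK 293T cells under agonist stimulation by chenodeoxycholic acid (50 uM, final) and test compound for 16 h at 37 C, measured by CellTiter-Glo luminescence in the reporter wells.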

[8] = target: Vitamin D3 receptor (Homo sapiens) (UniProt P11473); test: qHTS assay to identify small molecule agonists of the vitamin D receptor (VDR) signaling pathway (AID 743222; calls by dose curve)
In short: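 Fluorescence from cleaved LiveBLAzer B/G FRET substrate served as readout. VDR-bla cells had been treated 16 h at 37C with test compounds in DMSO, following a 4 h settling period, and substrate was loaded for 2 h at RT.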

[9] = qHTS assay to identify small molecule agonists of the vitamin D receptor (VDR) signaling pathway - cell viability counter screen (AID 743224); note: series mostly up to about 63 µM; nearly all actives have a fitted effect of over 50% in size
In short: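 Compounds were pin-transferred onto VDR-bla cells plated 4 h earlier; following 16 h incubation at 37C, cell viability was quantified by CellTiter-Glo luminescence after 30 min at room temperature.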

[10] = qHTS assay to identify small molecule antagonists of the vitamin D receptor (VDR) signaling pathway - cell viability counter screen (AID 743225); note: nearly all actives have a fitted effect of over 50% in size
In short: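 HEK293T VDR-bla; cpd + 1a,25-(OH)2D3 3 nM final, 16 h 37C/5% CO2; B/G FRET substrate 2 h RT; then CellTiter-Glo 30 min RT, luminescence.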

[11] = qHTS assay to identify small molecule agonists of the NFkB signaling pathway (AID 1159509; active = well fitted curve in the direction sought with a large enough effect in the signal ratio in the repeat runs, not every such curve was filed as active; the % refers to the signal ratio; note: series mostly up to about 61 µM)
In short: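 Pathway activation was measured in ME-180 cells stably expressing beta-lactamase under NF-kB response element control. Substrate cleavage was read as the 460/530 nm emission shift after 5 hr compound incubation.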

[12] = qHTS assay to identify small molecule agonists of the endoplasmic reticulum stress response signaling pathway (AID 1159516; active = well fitted activation curve with a large enough effect in the signal ratio in the repeat runs, not every such curve was filed as active; the % refers to the signal ratio)
In short: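 Using a HeLa line with an ESRE-driven beta-lactamase gene, agonist activity was measured by FRET substrate fluorescence (460 and 530 nm emission) after cells were treated with compounds for 5 hr at 37 C and 5% CO2.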

[13] = qHTS assay to identify small molecule agonists of the endoplasmic reticulum stress response signaling pathway - cell viability counter screen (AID 1159517; calls by dose curve)
In short: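 ESRE-bla HeLa cells (1,500/well) were plated overnight at 37 C and exposed to compounds for 5 hr. After the 2 hr beta-lactamase substrate read, CellTiter-Glo went into the same wells, and luminescence was read after 30 min at room temperature.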

[14] = qHTS assay to identify small molecule antagonists of the retinoid-related orphan receptor gamma (ROR-gamma) signaling pathway - cell viability counter screen (AID 1159520); note: nearly all actives have a fitted effect of over 50% in size
In short: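 Cytotoxicity was read from cellular ATP (CellTiter-Glo luminescence) after 16 hr at 37 C with 1 uM doxycycline induction. The inducer was added 2 hr after compound transfer to Tet-on ROR gamma CHO cells.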

[15] = target: Nuclear receptor ROR-gamma (Homo sapiens) (UniProt P51449); test: qHTS assay to identify small molecule antagonists of the retinoid-related orphan receptor gamma (ROR-gamma) signaling pathway (AID 1159521)
In short: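 Cells were plated, rested 4 h at 37 C, exposed to compounds for 2 h, then given 1 uM final doxycycline hyclate to induce RORγ expression. After 16 h, ONE-Glo luminescence from the ROR response element reporter was measured.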

[16] = qHTS assay to identify small molecule agonists of the AP-1 signaling pathway - cell viability counter screen (AID 1159525; calls by dose curve; note: nearly all actives have a fitted effect of over 55% in size)
In short: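 Intracellular ATP by Cell Titer Glo luminescence (30 min, RT) in the same ME-180 AP-1-bla wells after the 5 h compound exposure at 37 °C. Normalised to tetra n-octyl ammonium bromide and DMSO controls.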

[17] = qHTS assay to identify small molecule agonists of the AP-1 signaling pathway (AID 1159526; calls by dose curve)
[18] = qHTS assay to identify small molecule agonists of the peroxisome proliferator-activated receptor delta (PPARd) signaling pathway - cell viability counter screen (AID 743211); note: nearly all actives have a fitted effect of over 55% in size
In short: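 Counter screen for cytotoxicity run in parallel with the PPARd reporter screen. Beta-lactamase reporter HEK293H cells exposed to compounds 17 h; ATP-based CellTiter-Glo luminescence quantified viability.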

[19] = target: Vitamin D3 receptor (Homo sapiens) (UniProt P11473); test: qHTS assay to identify small molecule antagonists of the vitamin D receptor (VDR) signaling pathway (AID 743223; active = well fitted inhibition curve with a large enough effect in the signal ratio in the repeat runs, not every such curve was filed as active; the % refers to the signal ratio)
In short: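 Cells carrying a VDR-driven beta-lactamase reporter (VDR-bla) were co-treated with compound and 3 nM final 1alpha,25-dihydroxyvitamin D3 for 16 h at 37C; reporter activity was measured as FRET substrate fluorescence after 2 h at room temperature.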

Measured: Potency

Sequence of Bile acid receptor (Homo sapiens) (Q96RI1 whole entry, looked up): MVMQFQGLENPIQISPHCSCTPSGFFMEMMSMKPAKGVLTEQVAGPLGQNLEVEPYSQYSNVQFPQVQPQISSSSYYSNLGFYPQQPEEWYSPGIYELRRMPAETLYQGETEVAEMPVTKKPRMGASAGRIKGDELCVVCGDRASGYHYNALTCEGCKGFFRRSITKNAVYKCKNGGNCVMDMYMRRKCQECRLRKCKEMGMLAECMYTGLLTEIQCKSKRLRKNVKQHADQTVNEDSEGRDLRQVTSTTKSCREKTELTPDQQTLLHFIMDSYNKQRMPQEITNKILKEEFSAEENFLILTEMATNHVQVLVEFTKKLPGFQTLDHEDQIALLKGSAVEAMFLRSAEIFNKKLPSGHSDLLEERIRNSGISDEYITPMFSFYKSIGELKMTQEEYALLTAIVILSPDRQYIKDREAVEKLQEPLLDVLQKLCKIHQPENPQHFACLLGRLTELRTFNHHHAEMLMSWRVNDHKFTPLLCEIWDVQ
Sequence of Peroxisome proliferator-activated receptor delta (Homo sapiens) (Q03181 whole entry, looked up): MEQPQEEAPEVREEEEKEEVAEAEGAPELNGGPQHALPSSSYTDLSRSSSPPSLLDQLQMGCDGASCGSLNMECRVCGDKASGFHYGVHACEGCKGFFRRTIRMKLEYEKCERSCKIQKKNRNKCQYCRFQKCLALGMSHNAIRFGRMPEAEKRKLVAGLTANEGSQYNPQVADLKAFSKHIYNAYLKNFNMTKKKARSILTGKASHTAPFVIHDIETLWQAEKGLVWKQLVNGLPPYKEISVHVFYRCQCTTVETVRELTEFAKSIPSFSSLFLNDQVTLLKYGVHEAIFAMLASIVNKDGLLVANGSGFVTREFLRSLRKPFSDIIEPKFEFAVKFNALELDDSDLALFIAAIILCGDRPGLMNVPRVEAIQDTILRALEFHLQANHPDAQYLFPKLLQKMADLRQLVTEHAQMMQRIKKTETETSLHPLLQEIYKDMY
Sequence of Vitamin D3 receptor (Homo sapiens) (P11473 whole entry, looked up): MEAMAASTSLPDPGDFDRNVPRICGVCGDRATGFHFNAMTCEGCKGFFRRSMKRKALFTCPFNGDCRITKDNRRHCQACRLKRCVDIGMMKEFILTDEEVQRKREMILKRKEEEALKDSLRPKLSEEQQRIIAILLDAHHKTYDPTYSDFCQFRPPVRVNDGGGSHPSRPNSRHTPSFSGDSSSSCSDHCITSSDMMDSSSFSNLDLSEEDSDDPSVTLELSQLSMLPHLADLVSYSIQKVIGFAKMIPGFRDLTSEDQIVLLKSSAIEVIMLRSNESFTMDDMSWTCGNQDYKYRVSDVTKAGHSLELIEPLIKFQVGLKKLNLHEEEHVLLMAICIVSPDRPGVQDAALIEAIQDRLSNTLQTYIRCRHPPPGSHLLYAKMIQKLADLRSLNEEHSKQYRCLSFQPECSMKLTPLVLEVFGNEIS

O=C(c1ccc2c(c1)C(=O)OC2=O)c1ccc2c(c1)C(=O)OC2=O
not listed: [18] | [19]
inactive: all other assays above

CCCO
not listed: [4] | [6] | [8] | [13] | [14] | [19]
inactive: all other assays above

NC(=O)NC(=O)Cc1ccccc1
not listed: [3] | [18]
inactive: all other assays above

CCS(=O)(=O)CCn1c([N+](=O)[O-])cnc1C
not listed: [3] | [4] | [6]
inactive: all other assays above

Cc1oc(=O)oc1CN1CCN(c2cc3c(cc2F)c(=O)c(C(=O)O)c2n3C(C)S2)CC1 (configuration not stated)
not listed: [4] | [6] | [15]
inactive: all other assays above

CC(C)COC(=O)/C=C/c1ccccc1
inactive: all assays above

CC(C)CCCC(C)CC=O (configuration not stated)
not listed: [3] | [4] | [6] | [7] | [8] | [19]
inactive: all other assays above

CCCCCCCCCCC
not listed: [1] | [3] | [4] | [6] | [7] | [8] | [13] | [19]
inactive: all other assays above

O=C(COCCOCCOCC(=O)Nc1c(I)cc(I)c(C(=O)O)c1I)Nc1c(I)cc(I)c(C(=O)O)c1I
not listed: [2] | [4] | [6] | [8] | [19]
inactive: all other assays above

C[C@H]1O[C@H](O[C@H]2[C@H](O)[C@@H](O)[C@@H](O[C@H]3[C@H](O)[C@@H](O)[C@H](O)O[C@@H]3CO)O[C@@H]2CO)[C@H](O)[C@@H](O)[C@@H]1N[C@H]1C=C(CO)[C@@H](O)[C@H](O)[C@H]1O
not listed: [4] | [6] | [13]
inactive: all other assays above

CC(=O)Nc1ncc([N+](=O)[O-])s1
not listed: [2] | [3] | [8] | [13] | [19]
inactive: all other assays above

CCNC(=O)NCCCOc1cccc(CN2CCCCC2)c1
not listed: [4] | [6] | [7] | [19]
inactive: all other assays above

F[Si-2](F)(F)(F)(F)F
not listed: [4]
inactive: all other assays above

FC(F)(F)/C(=N\OCC1OCCO1)c1ccc(Cl)cc1
not listed: [1] | [3] | [4] | [6] | [8] | [16] | [18]
inactive: all other assays above

O=C1CC[C@H](C(=O)N2CCCCC2)N1
not listed: [3] | [4] | [6] | [7] | [8] | [16] | [18] | [19]
inactive: all other assays above

CCCCCCCCCCCCOC(C)=O
not listed: [4] | [6] | [8]
inactive: all other assays above

CCCCCC1CCCC(=O)O1 (configuration not stated)
not listed: [3] | [7] | [8] | [14]
inactive: all other assays above

CCCCCCCC/C=C\CCCCCCCC(=O)OC[C@@H](O)[C@H]1OC[C@H](O)[C@H]1O
not listed: [3] | [4] | [6] | [8] | [10]
inactive: all other assays above
